In general, AC50 refers to the concentration giving half of the maximal activity seen.

Consider six molecules from PubChem BioAssay (EPA / NIEHS).

Where “and” joins values, the source holds several entries; their conditions need not be identical. Equal values may be shown once. Inconclusive results are not listed. Where a structure was tested more than once in an assay, its records may differ in their call. Calls of active or inactive are those of the source. How the source made its calls, unless noted: active means hit-call score of the fitted dose curve at least 0.9, where 1 is the maximum; inactive means score below 0.9.

Read-out in assay [1]: Macrophage colony-stimulating factor (MCSF), CSF1 (gene 1435)
The assay can be described thus: BSK_IMphg_MCSF: BioMAP Diversity Plus: IMphg Assay for Macrophage colony-stimulating factor (MCSF) Biomarker Activity (AID 2284293). The note with it: primary human endothelial cells with macrophages. An outline of the steps:
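Co-culture of human venular endothelial cells and macrophages, 24 hours of chemical exposure. M-CSF quantified by ELISA, with parallel SRB total-protein staining for cytotoxicity; activity fitted relative to DMSO.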

Read-out in assay [2]: Interleukin-10 (IL10), IL10 (gene 3586)
The assay can be described thus: BSK_IMphg_IL10: BioMAP Diversity Plus: IMphg Assay for Interleukin-10 (IL10) Biomarker Activity (AID 2284294). The note with it: primary human endothelial cells with macrophages. An outline of the steps: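 Human venular endothelial cells cocultured with macrophages, dosed 24 h; IL-10 measured by ELISA, activity relative to DMSO. Cytotoxicity assessed in parallel cultures by sulforhodamine B total-protein staining.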

The nature of assay [3]: BSK_IMphg_SRB.Mphg: Macrophage Viability Assessment in the BioMAP Diversity Plus: IMphg Assay (AID 2284295). As to conditions: primary human endothelial cells with macrophages. An outline of the steps:
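Venular endothelial cells co-cultured with macrophages, read 24 h after dosing. Total protein measured by 0.1% SRB staining after 10% TCA fixation, absorbance at 560 nm. Fitted in positive direction against DMSO baseline.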

Read-out in assay [4]: Thrombomodulin, THBD (gene 7056)
Briefly: BSK_LPS_Thrombomodulin: BioMAP Diversity Plus: LPS Assay for Thrombomodulin Biomarker Activity (AID 2284296). The note with it: primary human HUVEC with PBMC. In a few lines:
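Human umbilical vein endothelial cells co-cultured with PBMC and stimulated with LPS; cell-surface thrombomodulin measured by ELISA 24 hours after compound. Gain or loss versus DMSO; cytotoxicity checked by SRB staining in parallel cultures.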

Read-out in assay [5]: CD69, CD69 (gene 969)
Briefly: BSK_LPS_CD69: BioMAP Diversity Plus: LPS Assay for CD69 Biomarker Activity (AID 2284303). As to conditions: primary human HUVEC with PBMC. An outline of the steps:
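Human umbilical vein endothelial cells co-cultured with PBMC under LPS stimulation, chemical exposure 24 h; cell-surface CD69 measured by ELISA and fitted in the positive direction versus DMSO.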

The test system of assay [6] is TTR (gene 7276). The assay can be described thus: CCTE_GLTED_hTTR_0.5uM: CCTE's human Transthyretin (hTTR) Inhibition Assay, with 0.5uM TTR, Great Lakes Toxicology and Ecology Division (GLTED) Lab (AID 2284320). In a few lines: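 Cell-free displacement assay in which human TTR at 0.5 uM was incubated with test chemical for 2 h. Displacement of the ANSA probe was read by fluorescence at 380 nm excitation/475 nm emission. Loss of signal was fitted in the positive direction versus DMSO.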

The subject of assay [7] is SERPINA7 (gene 6906). The assay can be described thus: CCTE_GLTED_hTBG: CCTE's human Thyroxine-binding Globulin (TBG) Inhibition Assay, Great Lakes Toxicology and Ecology Division (GLTED) Lab (AID 2284343; active means hit-call score of the fitted dose curve at least 0.9, where 1 is the maximum;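 further: active chemicals lower fluorescence versus DMSO baseline by displacing probe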). An outline of the steps:
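Human TBG incubated 2 h with test chemical; displacement of ANSA probe read by fluorescence, 380 nm excitation/475 nm emission. Loss of signal relative to DMSO.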

A short description of assay [8]: CCTE_Mundy_HCI_iCellGluta_NOG_NeuronCount: CCTE's Neurite Outgrowth Assay in iCellGluta cells for Neuron Count, Mundy Lab (AID 2284340; active means hit-call score of the fitted dose curve at least 0.9, where 1 is the maximum;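 further: cells fixed about 48 h after compound addition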). In a few lines:
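Neuron count read by automated high-content imaging of Hoechst 33342 and betaIII-tubulin/Alexa Fluor-488 labelling in human iPSC glutamatergic neurons. Activity fitted relative to DMSO.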

Assay [9] can be described thus: CCTE_Mundy_HCI_iCellGluta_NOG_NeuriteCount: CCTE's Neurite Outgrowth Assay in iCellGluta cells for Neurite Count, Mundy Lab (AID 2284342; active means hit-call score of the fitted dose curve at least 0.9, where 1 is the maximum;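 further: chemical exposure about 48 hours starting 2 hours after plating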).
The nature of assay [10]: Tanguay_ZF_120hpf_MO24: Oregon State University Tanguay Lab 24 Hour Post-fertilization zebrafish Assay for Mortality (AID 2284389). In a few lines:
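Dechorionated wild-type zebrafish embryos, 1 per well, statically exposed from 6 hpf at 28C, 0.64% DMSO final. Mortality scored as binary present/absent at 24 hpf by brightfield microscopy, relative to DMSO.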

The nature of assay [11]: Tanguay_ZF_120hpf_CRAN: Oregon State University Tanguay Lab 120 Hour Post-fertilization zebrafish Assay for Craniofacial Malformation (AID 2284397). In a few lines:
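Dechorionated Tropical 5D wild-type zebrafish embryos, one per well, were statically exposed from 6 to 120 hpf at 28C in 0.64% DMSO, with 5uM trimethyltin chloride as positive control. Craniofacial malformation was scored present/absent by brightfield microscopy, relative to DMSO.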

Assay [12] is described as follows: Tanguay_ZF_120hpf_MORT: Oregon State University Tanguay Lab 120 Hour Post-fertilization zebrafish Assay for Mortality (AID 2284399). In a few lines:
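Dechorionated wild-type Tropical 5D zebrafish embryos, one per well from 6 hpf, static exposure to 120 hpf at 28C in sealed dark plates, 0.64% DMSO final. Mortality scored as binary by brightfield at 24 and 120 hpf.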

The nature of assay [13]: Tanguay_ZF_120hpf_EDEM: Oregon State University Tanguay Lab 120 Hour Post-fertilization zebrafish Assay for Edema Malformation (AID 2284400). In a few lines: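 Dechorionated Tropical 5D wild-type embryos, one per well, statically exposed from 6 to 120 hpf at 28C in 0.64% DMSO. Edema scored present/absent by brightfield microscopy at 120 hpf; dead embryos not scored; fit versus DMSO.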

Assay [14] can be described thus: Tanguay_ZF_120hpf_TCHR: Oregon State University Tanguay Lab 120 Hour Post-fertilization zebrafish Assay for Touch Responsive (AID 2284403). In a few lines: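 Dechorionated Tropical 5D wild-type zebrafish embryos, one per well from 6 hpf, were statically exposed to 120 hpf at 28 °C (0.64% DMSO). Touch response was scored present/absent at 120 hpf and not scored in dead larvae.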

Assay [15] is described as follows: Tanguay_ZF_120hpf_ANY: Oregon State University Tanguay Lab 120 Hour Post-fertilization zebrafish Assay for Any Mortality and Malformation (AID 2284404). In a few lines: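 Dechorionated Tropical 5D wild-type embryos, one per well from 6 hpf, static exposure in sealed, dark plates at 28C until 120 hpf, 0.64% DMSO final. Brightfield scoring of mortality and malformations as binary presence/absence, pooling 13 morphology endpoints.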

Assay [16] relates to IYD (gene 389434). Briefly: CCTE_GLTED_hIYD: CCTE's human Iodotyrosine Deiodinase (xIYD) Inhibition Assay, Great Lakes Toxicology and Ecology Division (GLTED) Lab (AID 2284317; active means hit-call score of the fitted dose curve at least 0.9, where 1 is the maximum;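 further: cell-free human IYD enzyme made in baculovirus insect cells; iodide freed from monoiodotyrosine measured by cerium arsenite color change at 420 nm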). In a few lines: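 hIYD: baculovirus-expressed human IYD deiodinated monoiodotyrosine for 3 h with test chemical; free iodide was measured by Sandell-Kolthoff absorbance at 420 nm and normalized to MNT and DMSO/NaOH controls.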

A short description of assay [17]: CCTE_Mundy_HCI_iCellGluta_NOG_NeuriteLength: CCTE's Neurite Outgrowth Assay in iCellGluta cells for Neurite Length, Mundy Lab (AID 2284318; active means hit-call score of the fitted dose curve at least 0.9, where 1 is the maximum). In a few lines: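 Automated high-content imaging of betaIII-tubulin (Alexa Fluor-488) and Hoechst-stained cells gave neurite length, normalized to the DMSO baseline.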

For `O=C(O)C(F)(F)OC(F)(F)C(F)(F)OC(F)(F)C(F)(F)OC(F)(F)F`, the result in [1], in [2], in [3], in assay [4] and in assay [5] was inactive. Further, the results for the AC50 in assay [6] and in assay [7] were 230 nM (active) and 18.6 µM (active), respectively.

With `C=CC(=O)OCC(F)(F)C(F)(F)C(F)(F)COC(=O)C=C`, the result in assay [1], in assay [3], in assay [8], in assay [9] and in [14] was inactive. Further, the AC50 in assay [2] is 38.3 µM (active) and 41.1 µM (active); in assay [3] it was 39.4 µM (active); in assay [4], 8.08 µM (active) and 7.99 µM (active); in [5], 15.9 µM (active) and 10.5 µM (active); in [6], 424 nM (active); in [10], 29.3 µM (active). Besides, the AC50 in assay [11] was 18.6 µM (active); in assay [12], 16.3 µM (active); in assay [13], 20.9 µM (active); in assay [15], 5.92 µM (active).

On to `O=S(=O)(O)CCC(F)(F)C(F)(F)C(F)(F)C(F)(F)C(F)(F)C(F)(F)C(F)(F)C(F)(F)F`, for which the outcome in [1], in assay [3], in assay [4], in assay [5], in [8] and in assay [9] was inactive. Also, the call in [10], in assay [13] and in assay [14] was inactive. Moreover, the AC50 in assay [2] was 30 µM (active); in [4], 8.71 µM (active); in [6] it was 8980 nM (active); in assay [11], 89.2 µM (active); in [12], 64.2 µM (active); in assay [15] it was 74.4 µM (active).

In the case of `O=C(O)CCC(F)(F)C(F)(F)C(F)(F)C(F)(F)C(F)(F)C(F)(F)C(F)(F)F`, the outcome in assay [1], in [3], in assay [4], in assay [5], in [17] and in assay [8] was inactive. Besides, the molecule was called inactive in assay [9], in assay [10], in assay [11], in assay [12], in assay [13] and in [14]. For the same molecule, in assay [15], the molecule was called inactive. Moreover, the AC50 in [2] is 3.33 µM (active); in [3], 4.29 µM (active); in assay [16], 160 µM (active); in assay [6], 3340 nM (active).

As to `OCCCCC(F)(F)C(F)(F)C(F)(F)C(F)(F)F`, the result in assay [1], in assay [2], in [3], in assay [4], in assay [5] and in [17] was inactive. For the same molecule, the molecule was called inactive in assay [8], in assay [9], in assay [10], in [11], in assay [12] and in [13]. Further, the result in [14] and in assay [15] was inactive.

On to `CCN(CCO)S(=O)(=O)C(F)(F)C(F)(F)C(F)(F)C(F)(F)C(F)(F)C(F)(F)C(F)(F)C(F)(F)F`, for which the result in [1], in assay [2], in assay [3], in [17], in [8] and in assay [9] was inactive. For the same molecule, the molecule was classed as inactive in assay [10], in [11], in assay [12], in [13], in assay [14] and in assay [15]. The AC50 in [3] was 44.2 µM (active); in assay [4], 16.6 µM (active) and 13.5 µM (active); in [5], 8.1 µM (active) and 7.79 µM (active).
